Out of some 200,000 compounds screened, about 1,600 (0.8%) were called active.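 Rule for the calls: active = plate Z-score above 3 for both tubulin-high and condensed-nucleus cell shares, with cell loss under 80%, at 10 µM; inactive = the rest, inconclusive results apart.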 For the sample, actives were picked, then their nearest neighbours and some compounds at random.

This experiment in a line: microtubule stabilizers in HeLa cells, primary screen, imaging, high-content imaging (AID 2205).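 For % tubulin-high responders: anti alpha tubulin signal scored within the nucleus-defined area of each cell.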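 For toxicity: 0% = mean cell density of plate MIN control wells and 100% = no cells.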 Particulars: HeLa tubulin immunostaining HCS, 24 h, at 10 µM; % Hoechst-high responders: measured here: nuclear condensation Hoechst responders, stronger effect = higher value, share of cells brighter than vehicle mean+2SD; % tubulin-high responders: stronger effect = higher value, share of cells brighter than vehicle mean+2SD; toxicity: measured here: cytotoxicity by cell density.
Turning to `CC(=O)c1cc(-c2ccccc2)n(CC(=O)NC2CCCCC2)c1C`, the % Hoechst-high responders turned out to be 1.48%, the % tubulin-high responders was 1.98% (inactive) and the toxicity was 2.82%.
As to `C=C(C)COc1ccc(-c2n[nH]c(C)c2-c2ccccc2OC)c(O)c1`, the % Hoechst-high responders was 4.86%, the % tubulin-high responders is 6.2% (inactive) and the toxicity is 5.28%.
For the compound `Cc1nn(-c2ccccc2)c(-n2cccc2)c1C(=O)O`, the % Hoechst-high responders was 3.22%, the % tubulin-high responders was 2.89% (inactive) and the toxicity was found to be 10.5%.
On to `COc1ccc([N+](=O)[O-])cc1NC(=O)CC1SC(=Nc2cccc(C)c2C)N(/N=C(\C)c2ccc(C)cc2)C1=O` (centres undefined), for which the % Hoechst-high responders was found to be 1.74%, the % tubulin-high responders was 1.39% (inactive) and the toxicity turned out to be 6.54%.
On the same counts, the results for `CCOc1[nH]n(-c2ccc(Cl)cc2)c(=O)c1C=Nc1ccc(O)cc1` are 12.9%, 33.2% (active) and 43.1%.
On the same counts, the results for `O=c1oc(-c2ccco2)nc2sc3c(c12)CCCCC3` are 2.16%, 1.31% (inactive) and 7.63%.
In the same order, the values of `CC(C)C(=O)NC(=S)Nc1ccccc1F` are 1.63%, 3.48% (inactive) and 5.15%.
Regarding `CC1Cc2ccccc2N1S(=O)(=O)c1c(N)n(C)c(=O)n(C)c1=O` (centres undefined), the % Hoechst-high responders came out at 3.17%, the % tubulin-high responders was 3.06% (inactive) and the toxicity turned out to be 7.69%.
In the same order, the values of `Cc1ccc(NC(=O)CC2S/C(=N/N=C3\CCCc4ccccc43)NC2=O)cc1` (centres undefined) are 2.08%, 1.84% (inactive) and 8.37%.
In the same order, the values of `S=C(NCc1ccc2c(c1)OCO2)NCc1ccco1` are 2%, 2.06% (inactive) and 3.56%.
In the same order, the values of `Cc1noc(C)c1S(=O)(=O)Nc1ccc(C(=O)N2CCN(c3ccc(F)cc3)CC2)cc1` are 2.09%, 1.32% (inactive) and 5.68%.
Take `CCCOC(=O)c1[nH]c2c(c1C)C(=O)CC(c1cc(OC)c(OC)c(OC)c1)C2` (centres undefined): the % Hoechst-high responders was found to be 1.51%, the % tubulin-high responders is 5.08% (inactive) and the toxicity is 9.25%.
In the same order, the values of `Nc1ccc(Nc2ccccc2)cc1` are 2.02%, 3.57% (inactive) and 3.51%.
For `Cc1cccc(C)c1NC(=O)C(c1ccccc1)N1CC(=O)Nc2ccccc21` (centres undefined), the % Hoechst-high responders stood at 2.09%, the % tubulin-high responders was 3.96% (inactive) and the toxicity came to 8.51%.
On the same counts, the results for `Cc1ccc(-c2cc(C(=O)N/N=C/C=C/c3ccco3)c3ccccc3n2)cc1C` are 1.03%, 1.52% (inactive) and 10.1%.
In the same order, the values of `C[n+]1ccccc1C1CCCC/C1=N\Nc1ccc([N+](=O)[O-])cc1[N+](=O)[O-]` (centres undefined) are 1.98%, 5.56% (inactive) and 5.84%.
On the same counts, the results for `O=C(COC(=O)c1cc(S(=O)(=O)N2CCCCC2)ccc1Cl)NCc1ccco1` are 2.04%, 2.32% (inactive) and 4.83%.
With `Cc1ccc(CNC(=O)C2CC(c3ccccc3[N+](=O)[O-])=NO2)o1` (centres undefined), the % Hoechst-high responders is 2.18%, the % tubulin-high responders is 1.45% (inactive) and the toxicity was 2.23%.
In the same order, the values of `COc1ccccc1N1CC(O)=C(c2nc3ccccc3s2)C1=N` are 9.29%, 17.8% (active) and 14.3%.
With `COC(=O)N/N=C/c1cn(CCCOc2ccc(C)cc2)c2ccccc12`, the % Hoechst-high responders came out at 1.65%, the % tubulin-high responders is 1.39% (inactive) and the toxicity came to 0.806%.
As to `CCC(=O)Nc1cccc(NC(=O)c2cccnc2)c1`, the % Hoechst-high responders was 1.83%, the % tubulin-high responders is 4.1% (inactive) and the toxicity turned out to be 8.32%.
In the case of `COc1ccccc1OCCNC(=O)c1cc([N+](=O)[O-])cc([N+](=O)[O-])c1`, the % Hoechst-high responders was determined as 1.79%, the % tubulin-high responders is 2.35% (inactive) and the toxicity was found to be 4.5%.
In the same order, the values of `COC(=O)CNC(=O)c1ccccc1F` are 1.58%, 0.975% (inactive) and 9.24%.

(Values after PubChem BioAssay AID2205 (University of Pittsburgh Molecular Library Screening Center, 2009).)
